The values that follow come from PMC7862700, “An all-to-all approach to the identification of sequence-specific readers for epigenetic DNA modifications on cytosine”.

This assay concerns the target T1, ELK3 (Homo sapiens, UniProt P41970 1-407).
T1 sequence: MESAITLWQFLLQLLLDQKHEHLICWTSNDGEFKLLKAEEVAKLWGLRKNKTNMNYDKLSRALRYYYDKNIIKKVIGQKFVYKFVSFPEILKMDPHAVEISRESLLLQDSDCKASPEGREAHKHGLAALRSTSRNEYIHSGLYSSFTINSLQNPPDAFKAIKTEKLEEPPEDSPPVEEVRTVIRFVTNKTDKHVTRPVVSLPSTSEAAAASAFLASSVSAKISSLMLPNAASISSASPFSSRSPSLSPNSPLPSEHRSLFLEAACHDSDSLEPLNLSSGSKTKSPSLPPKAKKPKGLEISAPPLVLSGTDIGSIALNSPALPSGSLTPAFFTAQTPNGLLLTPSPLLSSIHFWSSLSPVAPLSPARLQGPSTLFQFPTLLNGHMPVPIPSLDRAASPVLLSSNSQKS
As to the kind of experiment: DAPPL (digital affinity profiling via proximity ligation, sequencing); 10 mM Tris-HCl pH 7.5, 50 mM NaCl, 1 mM DTT, 4% glycerol, room temperature, 30 min; GST-TFs on glutathione beads, 16-mer random dsDNA library, 0.1% formaldehyde crosslink after washing; high values mean tight binding. The note with it: protein: recombinant; tags: N-terminal GST; dsDNA, one strand shown. The gist of the method: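 GST fusions of human transcription factors were expressed in yeast and captured with glutathione beads. Once given DNA barcodes and pooled alongside a tag-only sample, they were incubated for 30 min at room temperature with 200 nmole of a random double-stranded 16-mer DNA library in Tris/NaCl/DTT/glycerol buffer, then washed, crosslinked (0.1% formaldehyde), proximity-ligated, PCR-amplified and sequenced on an Illumina NextSeq500. The binding signal of each hexamer is its read frequency for a factor divided by its frequency for the tag-only sample.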
Take ACCTAA: the binding signal was 1.2 fold enrichment (6-mer frequency, TF over GST control). Consider CTACAC, for which the binding signal is 1.27 fold enrichment (6-mer frequency, TF over GST control). As for TATCCA, the binding signal is 1.37 fold enrichment (6-mer frequency, TF over GST control). Turning to GATTAC, the binding signal was 1.18 fold enrichment (6-mer frequency, TF over GST control). Then GACTTC, with 2.61 fold enrichment (6-mer frequency, TF over GST control).

For TATAAA, the binding signal was 1.26 fold enrichment (6-mer frequency, TF over GST control). Take CACGAT: the binding signal was 1.25 fold enrichment (6-mer frequency, TF over GST control). For TTATGA, the binding signal is 1.22 fold enrichment (6-mer frequency, TF over GST control). Consider TAGCTT, for which the binding signal was 1.31 fold enrichment (6-mer frequency, TF over GST control).

Consider TATTCA, for which the binding signal is 1.35 fold enrichment (6-mer frequency, TF over GST control). For ACCTCT, the binding signal is 1.36 fold enrichment (6-mer frequency, TF over GST control). The result for TCCCCC reads 1.27 fold enrichment (6-mer frequency, TF over GST control). Then TCGACA, with 1.35 fold enrichment (6-mer frequency, TF over GST control). Then AGTATT, with 1.14 fold enrichment (6-mer frequency, TF over GST control). For the sequence ATGTTA, the binding signal is 1.15 fold enrichment (6-mer frequency, TF over GST control).

With CATTTG, the binding signal is 1.2 fold enrichment (6-mer frequency, TF over GST control). Consider GCACTT, for which the binding signal was 1.99 fold enrichment (6-mer frequency, TF over GST control). For the sequence TCACTC, the binding signal is 1.18 fold enrichment (6-mer frequency, TF over GST control).

Regarding CCCGCT, the binding signal is 1.35 fold enrichment (6-mer frequency, TF over GST control). With ATTAAT, the binding signal was 1.26 fold enrichment (6-mer frequency, TF over GST control).

For AACTAC, the binding signal was 1.48 fold enrichment (6-mer frequency, TF over GST control). Regarding ACTTTC, the binding signal was 1.62 fold enrichment (6-mer frequency, TF over GST control).

In the case of CATTTA, the binding signal was 1.23 fold enrichment (6-mer frequency, TF over GST control).

For the sequence GCTCTC, the binding signal is 1.46 fold enrichment (6-mer frequency, TF over GST control). Take GCTTTA: the binding signal is 1.24 fold enrichment (6-mer frequency, TF over GST control). Regarding CCTGAT, the binding signal was 1.45 fold enrichment (6-mer frequency, TF over GST control). The result for ATTCCT reads 1.3 fold enrichment (6-mer frequency, TF over GST control); that for AGTGCT, 1.59 fold enrichment (6-mer frequency, TF over GST control).

With AGCAAT, the binding signal was 1.05 fold enrichment (6-mer frequency, TF over GST control).

Consider TTTTTC, for which the binding signal was 1.39 fold enrichment (6-mer frequency, TF over GST control).

As to ATGCTA, the binding signal is 1.37 fold enrichment (6-mer frequency, TF over GST control). Consider CAAGAT, for which the binding signal was 1.14 fold enrichment (6-mer frequency, TF over GST control). In the case of CTTTAT, the binding signal was 1.25 fold enrichment (6-mer frequency, TF over GST control).

TCTAAT: the binding signal is 1.21 fold enrichment (6-mer frequency, TF over GST control). Consider AGCTTA, for which the binding signal was 1.11 fold enrichment (6-mer frequency, TF over GST control). Consider TTGAAT, for which the binding signal is 1.04 fold enrichment (6-mer frequency, TF over GST control). Then CAATAT, with 1.31 fold enrichment (6-mer frequency, TF over GST control); and TTAAAC, with 1.31 fold enrichment (6-mer frequency, TF over GST control).

AATTCG: the binding signal was 1.29 fold enrichment (6-mer frequency, TF over GST control).

Regarding TGACCC, the binding signal was 1.4 fold enrichment (6-mer frequency, TF over GST control).
